Reference: the supplement of paper PMC3334620
Over roughly 33,000 sequences, “E-score (-0.5 to 0.5)” has its median near -0.032; the highest 2% begin near 0.36. The list comes from a sample in which the highest values are over-represented; it also holds similar and randomly drawn sequences.

Target: T1, Sko1 (UniProt Q02100)
T1 sequence: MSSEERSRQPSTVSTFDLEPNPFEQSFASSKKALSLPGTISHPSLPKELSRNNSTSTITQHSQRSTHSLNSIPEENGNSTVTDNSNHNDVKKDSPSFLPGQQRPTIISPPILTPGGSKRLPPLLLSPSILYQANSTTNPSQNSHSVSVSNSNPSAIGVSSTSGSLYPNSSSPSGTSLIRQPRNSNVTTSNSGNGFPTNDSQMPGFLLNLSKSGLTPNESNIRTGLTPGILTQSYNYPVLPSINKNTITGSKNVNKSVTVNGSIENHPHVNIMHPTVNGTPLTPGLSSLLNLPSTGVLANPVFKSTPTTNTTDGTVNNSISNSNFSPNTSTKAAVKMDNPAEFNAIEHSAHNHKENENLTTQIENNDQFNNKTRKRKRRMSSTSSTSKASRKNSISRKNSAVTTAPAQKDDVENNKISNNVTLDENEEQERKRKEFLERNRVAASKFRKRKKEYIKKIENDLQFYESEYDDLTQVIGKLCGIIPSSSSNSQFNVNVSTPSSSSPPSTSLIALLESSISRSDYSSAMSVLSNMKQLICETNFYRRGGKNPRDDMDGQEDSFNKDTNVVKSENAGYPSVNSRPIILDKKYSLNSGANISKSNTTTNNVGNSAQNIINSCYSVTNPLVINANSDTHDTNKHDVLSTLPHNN
Test: PBM E-score (8-mer binding enrichment) (E-score (-0.5 to 0.5)); higher = stronger / more preferred TF binding
Details: protein concentration: 200 nM; construct: GST-full length
Method: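 Universal 'all 10-mer' protein binding microarrays (Agilent AMADID 015681) probed with GST-tagged S. cerevisiae TFs (full-length or DBD) made by in vitro transcription/translation (PURExpress), about 100-200 nM. Bound TF was detected with fluorescent anti-GST. Each ungapped 8-mer (which stands for itself and its reverse complement) is scored by the PBM enrichment score (E-score), a modified Wilcoxon-Mann-Whitney statistic from -0.5 to +0.5, computed with the Universal PBM Analysis Suite. Scale: above 0.35 generally sequence-specific binding.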

Row | Sequence | PBM E-score
1 | ATACGCAC | 0.389
2 | AAGTAAGC | 0.0436
3 | AAACGTGA | 0.308
4 | AAGGTTAA | 0.06
5 | ACCGTACG | 0.145
6 | TACGTAGA | 0.452
7 | ACTCCTGA | -0.0495
8 | ACGTACAA | 0.414
9 | AATTGCGA | 0.0547
10 | GCGGTCCA | -0.323
11 | ACCACGCC | -0.125
12 | CGTACTCC | 0.201
13 | CCCGTAAC | -0.105
14 | CTGTAATA | 0.042
15 | ACGTGACA | 0.394
16 | GCGGTTAA | -0.186
17 | GGTCCCAC | -0.0859
18 | AAGACGAG | -0.189
19 | CCGCTGAG | -0.29
20 | CGTAACTA | 0.381
21 | GCCGTAGC | -0.328
22 | ACCCGTAA | -0.00679
23 | AAGTTTGC | 0.0635
24 | AGCCCCCC | -0.355
25 | ACTACGGG | -0.221

Row | Sequence | PBM E-score
26 | AGCTAACA | -0.0839
27 | CCAAAGAC | -0.098
28 | CTGCGTAC | 0.149
29 | ATAATTAC | 0.376
30 | CGATGACG | 0.482
31 | CGATTGGA | -0.0798
32 | AGTAATTC | 0.169
33 | CTTCGGTC | -0.0632
34 | CCGGCTCA | -0.162
35 | GACGCAAA | 0.347
36 | AGACTATA | 0.00094
37 | CGTAAGAG | 0.376
38 | CGACCTTC | -0.189
39 | ATGCCAAA | -0.0114
40 | AAACGTAA | 0.462
41 | ATCATCAC | 0.334
42 | CTGACGGA | 0.0532
43 | CTTTACGA | 0.218
44 | CGGGGCGC | -0.313
45 | ACTGAAGA | 0.0507
46 | ACCCACGA | -0.0425
47 | ACGTGCGG | 0.308
48 | CACGCGTC | 0.291
49 | CCAACGTC | 0.236
50 | AATTTAGC | 0.187

Row | Sequence | PBM E-score
51 | AGTACATC | 0.142
52 | CATACGGA | -0.00572
53 | ACCGTATA | 0.0367
54 | AAGACGTA | 0.454
55 | CGGAAGGA | -0.178
56 | CGAAGGGC | -0.104
57 | CCTACTTA | -0.00728
58 | GATTACGC | 0.425
59 | CCAATGAC | 0.253
60 | CACCTTTC | -0.223
61 | ATTACGCA | 0.47
62 | CATCTCGC | -0.129
63 | GACGTATA | 0.453
64 | AACGTCAG | 0.429
65 | ATGTACGA | 0.143
66 | ACGTGGGG | 0.316
67 | ATTGCCAC | -0.11
68 | ATCATTGA | 0.272
69 | CATACGCG | 0.246
70 | CCTCATGC | -0.142
71 | GTCAACCA | 0.0809
72 | ACTATGAC | 0.342
73 | GCACAGGC | -0.115
74 | ACAACGTA | 0.416
75 | CGTACGTA | 0.474

Row | Sequence | PBM E-score
76 | GCGTAGCC | 0.00349
77 | AGAGCAGC | -0.173
78 | CACGTAGA | 0.39
79 | ACACACGA | 0.213
80 | AAGTGACT | -0.0253
81 | AGGTCAAG | -0.193
82 | AAGTAACG | 0.0665
83 | CTGGCGCC | -0.181
84 | ACGTGAGT | 0.331
85 | CCGTAGAA | -0.14
86 | AAACGTTG | 0.112
87 | GGTCAGGA | -0.245
88 | AAACGTTT | 0.275
89 | CGTAGACA | 0.264
90 | TCAGCCGA | -0.104
91 | TCGTGACA | 0.129
92 | GATAGAGA | -0.084
93 | CTCGTAAA | 0.139
94 | ACTGGTTC | -0.132
95 | CTTTCATA | 0.257
96 | AAAGGTAT | 0.0611
97 | GAAGTATC | 0.0123
98 | CGTAATAG | 0.435
99 | CCGTCGAC | -0.145
100 | TCCCAAGA | -0.166

Row | Sequence | PBM E-score
101 | GTCGGAAC | -0.0708
102 | ACGTATCC | 0.389
103 | ACGTTTAT | 0.388
104 | AAGTAATG | 0.0878
105 | TCCGTACA | 0.0313
106 | AAATCATA | 0.204
107 | AGGCGTAC | 0.105
108 | CCTACGGA | -0.182
109 | ACGTTAAG | 0.325
110 | ACGTAGCA | 0.412
111 | AAGGTTTA | -0.0389
112 | AGGTATTC | 0.0465
113 | AGTAATAC | 0.0785
114 | TATTACAA | 0.221
115 | CGTATGTC | 0.321
116 | AATTACTA | 0.195
117 | CAGCATCG | -0.332
118 | CATCCCTA | -0.124
119 | ATGTCAGG | 0.0993
120 | TACGTGGA | 0.424
121 | AAGCGGAA | -0.0292
122 | GGCCGTCA | -0.184
123 | GCACCGCC | -0.218
124 | ACGACGAA | 0.25
125 | AAGGCTGT | -0.282

Row | Sequence | PBM E-score
126 | TCACGTCA | 0.484
127 | AAACAGCT | -0.0726
128 | ACGTAGTA | 0.446
129 | ACGTCAGA | 0.479
130 | ATGTACAT | 0.32
131 | GGTGACGA | 0.422
132 | CGTCATAG | 0.483
133 | CAATGACG | 0.486
134 | GCGTGCGA | -0.0187
135 | AAAGTATT | 0.0493
136 | TTCATAAA | 0.0982
137 | ATCATAGA | 0.205
138 | AACACGTA | 0.459
139 | TAAGGGAA | 0.108
140 | AACGTTAC | 0.321
141 | CCAGCGTC | -0.229
142 | GCCTCAGA | -0.148
143 | GTACCTGA | 0.16
144 | GGGTTGCA | -0.00077
145 | CCCTAGAG | -0.32
146 | AAGTCAGT | -0.0135
147 | AGTCACCA | -0.269
148 | AAGACGTC | 0.419
149 | AGGAGCCA | -0.258
150 | CAATTACA | 0.167

Row | Sequence | PBM E-score
151 | ACGTCACT | 0.489
152 | ATGGTTGA | -0.0732
153 | CAGCCCTC | -0.334
154 | CGGCTACG | 0.243
155 | ACCACGGA | -0.247
156 | AGGACGCA | -0.117
157 | ACGTGCAC | 0.355
158 | AGCCGTAT | -0.0778
159 | AACGCACG | 0.31
160 | CGTAAAAG | 0.288
161 | ATTACATC | 0.403
162 | AGTACGTG | 0.365
163 | GGATCACC | -0.181
164 | GTCGTACA | 0.0687
165 | AACTCAGG | -0.0444
166 | GAGATCAC | 0.00833
167 | ACATCTAG | -0.0627
168 | CCTAGGCA | -0.257
169 | GGAACGGA | -0.185
170 | GTCTGCCA | -0.00797
171 | GACGTTTA | 0.386
172 | AAGTACGC | 0.193
173 | TTTGCAAA | 0.0584
